Data on 40 compounds can be found in the supplement of paper PMC3484114.

± gives the standard deviation.

The test system of the test is OVCAR-3-derived ovarian cancer stem-like cells (spheroids). The experiment in a line: cell growth relative to untreated control; higher = more growth (less inhibition). Conditions: 2.29 µM; 96 h. In outline: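 Viability of stem-like cells from OVCAR-3 spheroids was assessed with TOX8 resazurin fluorescence at ex 560/em 590 nm. The cells had been trypsin-dissociated, seeded at 50,000 cells/mL in stem cell medium in ultra-low attachment 96-well plates and preincubated 24 h, then treated with compounds at 2.29 uM for 96 h at 37°C, 5% CO2, in 4 replicate wells, with fluorescence read after 4 h. Results were converted to percent growth against untreated wells after blank subtraction and Grubbs outlier removal.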
Take `O=[N+]([O-])c1cc(-c2nc(=S)[nH][nH]2)ccc1O`: the cell growth is 98.5 ± 14%. On to `Cc1ccc(C2NC(=O)c3ccccc3N2)s1` (stereo not given), for which the cell growth stood at 60.4 ± 16%.

As to `CCOC(=O)C1=C(O)CSC1=Nc1ccc(N=C2SCC(O)=C2C(=O)OCC)cc1`, the cell growth worked out at 108 ± 30%. The result for `CC(C)(C)NCCC(O)c1cc(C(F)(F)F)nc2c(C(F)(F)F)cccc12` (stereo not given) reads 108 ± 23%; that for `CC(=O)/C(C)=N/NC(=O)c1ccccc1O`, 98.3 ± 20%; that for `COC(=O)c1ccccc1OCc1cc(=O)oc2ccc(C)cc12`, 115 ± 20%.

The compound `C[C@]12CC[C@@H]3c4ccccc4CC[C@H]3[C@@H]1CC[C@@H]2O` came in with a cell growth of 229 ± 23%. Consider `COc1ccc2cc(CN3CCC(C4CCN(Cc5ccc6cc(OC)ccc6c5)CC4)CC3)ccc2c1`, for which the cell growth was 110 ± 24%. The same measure for `COc1ccc(C(=O)/C(Br)=C\C(=O)O)cc1`: 75.5 ± 16%; for `COc1ccc(Cc2nc3ccccc3s2)cc1OC`: 98.9 ± 21%; for `COC(=O)C1=CC(=O)C(C(=O)Nc2ccc(OC)cc2)C(c2ccccc2)O1` (stereo not given): 96.3 ± 45%. In turn, `CCCCC(/C=N/N=C(N)N)CC.Cc1cc(O)c(C(C)C)cc1S(=O)(=O)O` had a cell growth of 91.8 ± 17%. The compound `O=S(=O)(O)c1cc(N=Nc2cc(S(=O)(=O)O)c3ccccc3c2O)ccc1/C=C/c1ccc(N=Nc2cc(S(=O)(=O)O)c3ccccc3c2O)cc1S(=O)(=O)O` gave a cell growth of 110 ± 24%. `O=C1NC(c2cccc3ccccc23)Nc2ccc(Cl)cc21` (stereo not given) returned a cell growth of 99.5 ± 9.1%.

For `CC1=C(C(=O)NCc2ccccc2)C(c2ccccc2O)C(C(=O)NCc2ccccc2)=C(C)N1`, the cell growth came out at 76.9 ± 12%. The same measure for `Cc1ccc(N=N/C(=N\NC(=O)c2ccc(C)cc2)c2ccc(N(CCC#N)CCC#N)cc2C)cc1`: 74.4 ± 26%. In the case of `O=C1C=C(Nc2cccnc2)c2ccccc2C1=O`, the cell growth stood at 59.3 ± 11%. The compound `N#CCCN(CCC#N)c1ccc(C=Nc2ccc(F)cc2)cc1` gave a cell growth of 101 ± 28%. The result for `Cc1ccc(Cl)c2c(N=Nc3ccccc3[N+](=O)[O-])c(O)[nH]c12` reads 107 ± 34%. As to `CS(=O)(=O)OCCCCOS(C)(=O)=O`, the cell growth was determined as 121 ± 16%. Turning to `CC1OC1C(=O)C1(O)C(C)C(O)C23OC2(C(O)c2c(O)cccc2C3=O)C1O` (stereo not given), the cell growth worked out at 23.6 ± 6.9%.

With `O=[N+]([O-])c1ccc(-c2cn(-c3ccc(Cl)cc3)cn2)cc1`, the cell growth came to 106 ± 23%. `C[C@H](CSC(=O)c1ccccc1)C(=O)N1c2ccccc2C[C@H]1C(=O)O` returned a cell growth of 90.9 ± 9.5%.

The compound `CN(C)c1ccc(C=c2c3ccccc3n3c2cc(-c2ccc(Cl)cc2)[n+]3C)cc1` displayed a cell growth of 39.7 ± 12%. For the compound `OC[C@H]1O[C@@H](n2cnc3cncnc32)[C@H](O)[C@@H]1O`, the cell growth stood at 10.4 ± 3.1%. For the compound `CCOC(=O)Cc1cc(=O)oc2cc(O)ccc12`, the cell growth stood at 80.4 ± 11%. The result for `Nc1nc(N)c2ncn(-c3ccccc3)c2n1` reads 162 ± 19%. The same measure for `NC(=Nc1nc(-c2ccccn2)cc2ccccc12)c1ccccn1`: 9.1 ± 2.3%; for `BrC(/C=N/Nc1nnc(-c2ccccc2)c(-c2ccccc2)n1)C(Br)c1ccccc1` (stereo not given): 93.9 ± 17%.

Take `CC1(C)N=C(N)N=C(N)N1c1ccc(CCCCc2ccc(Cl)cc2Cl)cc1`: the cell growth came out at 51.5 ± 9.2%.

Compound `Cc1cc(NC(=O)NC(=O)c2ccccc2NC(=O)CN)ccc1Oc1ncc(Br)cn1` yielded a cell growth of 49.8 ± 9%. In turn, `C=C1C(=O)C2=CC1CCC(=O)C1(C)CCC(OC(C)=O)C(C)(C)C1CC2O` (stereo not given) came in with a cell growth of 30.4 ± 11%.

For the compound `CCN(CC)CCCC(C)Nc1ccnc(/C=C/c2ccc(Cl)cc2)c1` (stereo not given), the cell growth came to 84.6 ± 25%. The result for `CCOC(=O)/C(=C/c1ccc(N(C)C)cc1)N(CC)CC` reads 85 ± 9.3%; that for `Cc1cc(NCCCCCCCNc2cc(C)nc3cc(N)ccc23)c2ccc(N)cc2n1`, 96.4 ± 25%.

As to `Clc1ccccc1C(c1ccccc1)(c1ccccc1)n1ccnc1`, the cell growth was found to be 106 ± 13%. The result for `CN1C(c2ccccc2)CC(=NO)CC1c1ccccc1` (stereo not given) reads 99.7 ± 13%; that for `Cc1cc(C)c(NC(=O)/C=C/c2ccccc2)c(C)c1`, 89.7 ± 13%; that for `Cc1cc(N)c2ccccc2[n+]1CCCCCCCCCC[n+]1c(C)cc(N)c2ccccc21`, 41.9 ± 7.2%.

As to `COc1ccc2oc(-c3ccncc3)cc(=O)c2c1`, the cell growth turned out to be 122 ± 9.1%.
